Compound activity (PubChem BioAssay)
HSF1 inhib: HSF1 inhibition | NIH3T3-HGL HSE-luciferase, MG132-induced, luminescence 8 h; active compounds read low | activity change, negative = inhibition, % at 7.5 µM (by protocol) | 300,000 tested, 0.77% active | AID 2098;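 active = more than half of replicate wells show activity change below -50%, luminescence cut by over half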;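 also: luciferase reports HSF-1 transcriptional activity via heat shock element; 0% = median of DMSO wells and -100% = zero luminescence signal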
HSF1 activator: increases HSF-1 driven luciferase reporter signal; NIH3T3-HGL HSF-1 luciferase reporter, MG132, 8 h; 100% = twice DMSO control signal; activation, % at 9 µM; 300,000 tested, 1.7% active; AID 504408;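 active = mean replicate activation of at least 50% with a set share of replicates each reaching 50%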;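 also: 0% = median of the neutral control wells and 100% = twice that signal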
FXN GAA850 act: increases GAA850 frataxin promoter reporter activity. HEK293 lucGAA850 FXN promoter luciferase reporter, 24 h; percent of 10 µM SAHA response. activation, % at 6 µM. 360,000 tested, 0.56% active;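 active = activation above the average of all compounds screened plus 3 SD, cutoff fixed separately per campaign, cut at about 7.5% in these data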;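 also: 0% = DMSO wells and 100% = 10 µM SAHA wells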
AHR act: human AHR activation; P35869; AHR-responsive luciferase reporter cells, luminescence; activation, % at 5 µM; 320,000 tested, 2.5% active; in the data active = activation above about 47%;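 also: 0% = vehicle wells and 100% = reference agonist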
* = called active by the depositor; x = no result given. An excerpt weighted towards active compounds, which were near 4.6% of everything screened.

SMILES | HSF1 inhib | HSF1 activator | FXN GAA850 act | AHR act
C=C(C)Cc1c(C)c(C#N)c2nc3ccccc3n2c1N1CCCCC1 | -7 | -10 | 0 | 4
Cc1nnnn1/C(=C\c1ccccc1)C(=O)OCC(=O)NC1CCCCC1 | 70 | 78* | -4 | -2
COc1ccc(-c2nc(C)c(C(C)=O)n2O)cc1OC | -3 | 7 | -1 | 48*
COc1cccc(NC(=O)c2ccccc2NC(=O)c2ccncc2)c1 | x | x | 1 | 55*
O=C(CCCCCCN1C(=O)c2ccccc2C1=O)N1CCC(c2ccccc2)C1 (configuration not stated) | -64* | -71 | -2 | 1
Cc1cccc(NC(=S)NNC(=O)c2ccco2)c1 | 0 | 38 | -1 | 0
CC(C)c1ccc(N(C(=O)CNC(=O)c2ccco2)C(C(=O)NC2CCCC2)c2ccncc2)cc1 (configuration not stated) | 84 | 168* | -2 | 5
C=CCNc1cc(C)oc(=O)c1C(=O)CCC | -68* | -72 | 4 | 2
O=C(Nc1ccc(Cl)c(Cl)c1)c1ccc2c(c1)OCO2 | 64 | 88* | 0 | 34
Cc1cc(C)c(O)c(-c2n[nH]c3c2C(c2cccc(O)c2)N(Cc2ccco2)C3=O)c1 (configuration not stated) | 33 | 48 | 0 | 65*
CN1CCN(c2ncnc3sc(-c4ccccc4)cc23)CC1 | 1 | 6 | 4 | 55*
Cc1noc(C)c1C(=O)N1CCC(C(=O)c2ccccc2)CC1 | -62* | -71 | 2 | -3
CCN1C(=O)S/C(=C/c2ccc(Sc3nc4ccccc4[nH]3)o2)C1=O | 29 | 58* | 0 | 3
COc1ccc(NC(=S)N(Cc2ccc(N(C)C)cc2)Cc2ccco2)cc1 | 68 | 91* | 4 | 5
S=C(Nc1ccc(Cl)cc1Cl)Nn1cnnc1 | 7 | 7 | 2 | -1
Nc1c(C(=O)c2ccco2)oc2ccccc12 | -4 | 18 | x | 9
Cc1noc(C)c1COC(=O)c1ccccc1Oc1ccccc1 | 14 | 57* | 1 | 11
O=C(Nc1cccc(NC(=O)c2ccc3c(c2)OCO3)c1)c1ccccc1 | -3 | 15 | 1 | 32
CSc1nsc(/C=C/Nc2ccc(C(=O)O)cc2)c1C#N | -1 | 38 | 1 | 10
COc1ccc(N(C(=O)c2ccco2)C(C(=O)NC2CCCC2)c2ccccc2)cc1 (configuration not stated) | -2 | 7 | -1 | 0
O=C(NN=C1CCCCC1)c1ccccc1-n1cccc1 | 2 | 9 | 1 | 48*
CC(=O)c1cccc(NS(=O)(=O)c2cc(-c3cnc(C4CC4)o3)ccc2C)c1 | 1 | -13 | -4 | 8
C=CCn1c(SCC(=O)N2CCN(C(=O)OCC)CC2)nc2c([nH]c3ccccc32)c1=O | x | x | 2 | x
Cc1ccc(CN2CCN(C(=O)CCc3ccccc3)CC2)cc1 | -1 | -23 | 1 | 1
CC(C)(C)c1ccc(S(=O)(=O)/N=C2\C=C(NS(=O)(=O)c3ccccc3)C(=O)c3ccccc32)cc1 | 17 | 39 | 6 | 54*
C/C(=N/NS(=O)(=O)c1ccccc1)c1ccc(Cl)cc1 | 14 | 28 | 1 | 53*
